# Results as given in PubChem BioAssay (NCI).
# This is part of a sample that, as a whole, favours compounds with a hit. Of some 79,000 tested, about 15% had one in any assay. Unmarked numbers belong to inactive results. Active and inactive are the calls of the source. No stated cut-off is given here; in the data, active means growth inhibition above about 70%; inactive means the rest.
# Experiments:
# [1] = NCI Yeast Anticancer Drug Screen. Data for the rad50 strain (AID 155);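 further: 0% = growth of vehicle-only cultures of the same strain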; details: S. cerevisiae rad50 strain growth inhibition; at 50.0 µM; stronger effect = higher value
# Procedure, shortened: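 A DNA repair-deficient yeast mutant serves as the test organism; compound-induced growth inhibition is calculated against vehicle-treated cells.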
# [2] = NCI Yeast Anticancer Drug Screen. Data for the mec2-1 strain (AID 157); details: S. cerevisiae mec2-1 strain, at 50.0 µM, stronger effect = higher value
# Procedure, shortened: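 Strain: mec2-1 (DNA repair/cell cycle alteration). Compound exposure, then growth measured; inhibition expressed relative to vehicle.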
# [3] = NCI Yeast Anticancer Drug Screen. Data for the sgs1 mgt1 strain (AID 161);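 further: 0% = growth of cultures given vehicle only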; details: S. cerevisiae sgs1 mgt1 strain, at 50.0 µM, stronger effect = higher value
# Procedure, shortened: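 Mutant yeast exposed to compound; growth scored against vehicle-only wells.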
# [4] = NCI Yeast Anticancer Drug Screen. Data for the bub3 strain (AID 167); details: S. cerevisiae bub3 mutant strain, at 50.0 µM, stronger effect = higher value
# Procedure, shortened: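 Inhibition values come from growth of compound-treated mutant yeast normalised to vehicle-treated controls.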
# [5] = NCI Yeast Anticancer Drug Screen. Data for the mlh1 rad18 strain (AID 175); details: S. cerevisiae mlh1 rad18 strain growth inhibition; at 50.0 µM; stronger effect = higher value
# Procedure, shortened: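 Read-out is yeast growth inhibition, calculated against vehicle-only controls. The compound was applied to a strain engineered with DNA damage repair alterations.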
# [6] = NCI Yeast Anticancer Drug Screen. Data for the cln2 rad14 strain (AID 165);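 further: 0% = growth equal to vehicle treated cultures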; details: S. cerevisiae cln2 rad14 strain, at 50.0 µM, stronger effect = higher value
# Procedure, shortened: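 Compounds are applied to the cln2 rad14 yeast strain, and growth is then compared with that of vehicle-treated cultures to give inhibition.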
Compound,growth inhibition [1] [%],growth inhibition [2] [%],growth inhibition [3] [%],growth inhibition [4] [%],growth inhibition [5],growth inhibition [6] [%]
O=C(/C=C/c1ccccc1)c1ccc(O)cc1O,-27.3,-13.2,14.8,1.65,2.1%,
CC(C)C1OC2(CCCC2)OCC1(C)C (centres undefined),-10.2,-19.4,-10.4,-4.7,-1.1%,
CCOC(=O)Cc1ccc(OC)c(OC)c1,3.45,-7.05,3.9,-2.8,1.4%,
Cc1cccc(NC(=O)c2ccc(Cl)cc2Cl)n1 (tested in a mixture with another compound),-2.95,-7.05,3.45,4.05,20.9%,
C/C(=N/N(CCCCN(/N=C(/C)c1ccccc1)c1ccccc1)c1ccccc1)c1ccccc1,48.5,13.2,17.1,1.55,39.2%,
C=C(C)c1ccc(B2Nc3ccccc3N2)cc1,53.6,30.2,45.6,40.8,58.5%,
C=C1CC2(CCC3C4CC=C5CC(O)CCC5(C)C4CCC32C)OC1=O (centres undefined),2.9,11.7,6.45,8.15,15.2%,
CC(C)C[N+](=O)[O-],-23.4,-21.1,-4.05,-1.25,11.3%,
COc1ccc2c(c1OC)C(Cc1ccccc1)N1CCc3cc4c(cc3C1C2)OCO4 (centres undefined),21.4,59,48,51.6,77.8% (active),
Cc1ccc2cc(C)c(C)cc2c1,30.6,-3.35,-10.8,-2.6,12.8%,
Cc1ccc(NC(=O)/C(CC(=O)c2sc(Nc3ccccc3Cl)nc2C)=N\Nc2ccc([N+](=O)[O-])cc2[N+](=O)[O-])c(C)c1,-1,17.1,4.25,4.55,-4.25%,
CCOC(=O)c1c(Br)c(-c2ccc(OC)cc2)c(Br)n1C,-12.8,9.8,-22.2,-39,-5.95%,
O=c1cc(-c2ccccc2)oc2c(N=Nc3ccccc3)ccc(O)c12,33.8,-14.8,22.9,22.4,-11.5%,
N#Cc1cc([N+](=O)[O-])ccc1NC(=O)C(=O)C(C(=O)c1ccc2ccccc2c1)C1OCc2ccccc21 (centres undefined),11.1,-6.4,-2.85,,-9.95%,
COC(=O)C(C#N)(CCC(=O)c1ccccc1)CCC(=O)c1ccccc1,13.3,17.3,10.2,17.8,9.8%,
CC(Oc1ccccc1)C(O)(c1ccc(N(C)C)cc1)c1ccc(N(C)C)cc1 (centres undefined),3.3,-5.9,9.3,1.4,11.9%,
CNC(=O)C(C)Oc1ccc(OCC2CCCCC2)cc1 (centres undefined),-0.8,-44.2,-14.4,-46.9,-55.6%,
CCn1cc(C(=O)O)c(=O)c2ccc(-c3ccncc3)cc21,3.35,8.7,5.75,17,11.4%,
Cc1ncc2c(n1)NC(=O)NC2,17.1,13.5,-16.6,-23.1,-13.9%,
SC1c2ccccc2-c2ccccc21,30.1,2.75,7.5,-30.2,1.7%,
CC1(CCl)Nc2ccccc2C(=O)N1c1ccccc1 (centres undefined),6.65,-6.2,16.4,28.4,8.5%,
COC(=O)c1ccc(C)[nH]1,-12.8,10.4,-22.2,6.4,-1.8%,
c1ccc(C2CCCN2)cc1 (centres undefined),6,-12.4,-11,-1.4,4%,
BrC/C(=N\N1CCCCC1)c1ccc(Br)cc1,6.55,-7.95,-8.05,16.6,14%,

Compound,growth inhibition [1] [%],growth inhibition [2] [%],growth inhibition [3] [%],growth inhibition [4] [%],growth inhibition [5],growth inhibition [6] [%]
CNC(=S)/C(C(C)=O)=C(\C)Nc1ccccc1,-0.95,-5.55,-8.05,-14.6,15.2%,
CCOC(=O)N1OC2C=CC1CC2 (centres undefined),-7.45,-9.45,-12.1,3.45,15.1%,
Oc1c(Cl)cccc1CN1CCOCC1,26.1,6.15,30.5,-9.35,33%,
NC(=S)c1ccc[n+]([O-])c1,15.6,10.1,20.2,6.9,6.85%,
OC12C=CC(CCCC1)O2 (centres undefined),0.35,-6.65,-7.4,10.3,4.9%,
CN(C)c1ccc(/C=C/c2ccccc2)cc1,-3.6,-6.15,-8.95,-16.2,1.55%,
CCOC(=O)N1C=Cc2ccccc2C1C(=N)N (centres undefined),-20.2,-12.3,-11,-6.3,-13.6%,
O=C(Nc1ccccc1)c1ccc(I)cc1,7.05,-31.7,8.3,3.95,-25.3%,
Nc1c(S(=O)(=O)O)cc(Nc2cccc(S(N)(=O)=O)c2)c2c1C(=O)c1ccccc1C2=O,5.05,1.1,-42.4,-17.1,24.6%,
OC(CCl)CN1CCN(CC(O)CCl)CC1 (centres undefined),-3.05,12.3,,-9.55,-24.8%,13.5
CCOc1cc(/C=C2\N=C(c3ccccc3)OC2=O)ccc1O,5,1.2,,-12.8,-2.75%,-50.8
CC(C)CC(C#N)C(=O)O (centres undefined),-1.45,-1.95,,-4.35,2.1%,5.45
CC(=O)[O][Ga]([Cl])[O]C(C)=O,22.2,27.2,,30.3,14.3%,34.3
NN1CCCC(O)C1 (centres undefined),-0.15,-18.4,,5.1,5.4%,4.5
O=C(NCCc1c(-c2ccccc2)[nH]c2ccccc12)C1CCCCC1,-10.6,17.9,,30.9,-2.3%,-6.1
C=C1CCC2[C@@H](CCC3[C@]2(C)CCC[C@]3(C)C(=O)OC)[C@@H]1CC=O (some centres undefined),11.4,10.2,,9.5,14.8%,23.4
Cn1cc(Cc2ccc(-c3ccccc3)cc2)c(=O)c(Cc2ccc(-c3ccccc3)cc2)c1,30.6,6.75,,3.9,27.8%,12.5
CC(C)(O)C1OCC(C2CCC3(C)C4=CCC5C(C)(C)C(O)CCC5(C)C4CCC23C)CC1O (centres undefined),23.7,27.6,,21.5,4.75%,42.6
Cc1ccccc1-n1c(C)nc(-c2ccccc2)cc1=O,-23.4,-47.2,,-9.4,2.8%,15.5
NC(=O)C1CCCN(C2OC(COP(=O)(O)OP(=O)(O)OCC3OC(n4cnc5c(N)ncnc54)C(OP(=O)(O)O)C3O)C(O)C2O)C1 (centres undefined),5.85,-15.1,,16.3,-0.9%,1.5
Nc1nc2c(ncn2C2OC(CO)C3OP(=O)(O)OC32)c(=O)[nH]1 (centres undefined),-8.5,-5.1,,0.2,-15.8%,-29.4
O=S(=O)(Cc1c[nH]c2ccccc12)c1ccccc1,34.1,-3.2,,20.5,37.6%,11.3
CC(=O)C1(c2ccccc2)C(C)(C)C(C)(C)C(=O)C(C)(C)C1(C)C,19.4,7.55,,12.9,21.6%,16.9
